Assay outcomes deposited in PubChem by several laboratories.
FBA Mtb inh = Mtb fructose-bisphosphate aldolase inhibition; P9WQA3; purified M. tuberculosis FBA, fluorescence read-out; 2.3% of 360,000 active; AID 588726; inhibition, % at 1 µM; in the data active = inhibition above about 27%
RecA splice inh = blocks M. tuberculosis RecA intein splicing. inhibition, % (test concentration not listed). 0.75% of 290,000 active. AID 2221. cell-free RecA intein splicing, fluorescence. P9WHJ3; in the data active = inhibition above about 30%
Target sequence (P9WHJ3 whole entry, looked up, canonical isoform): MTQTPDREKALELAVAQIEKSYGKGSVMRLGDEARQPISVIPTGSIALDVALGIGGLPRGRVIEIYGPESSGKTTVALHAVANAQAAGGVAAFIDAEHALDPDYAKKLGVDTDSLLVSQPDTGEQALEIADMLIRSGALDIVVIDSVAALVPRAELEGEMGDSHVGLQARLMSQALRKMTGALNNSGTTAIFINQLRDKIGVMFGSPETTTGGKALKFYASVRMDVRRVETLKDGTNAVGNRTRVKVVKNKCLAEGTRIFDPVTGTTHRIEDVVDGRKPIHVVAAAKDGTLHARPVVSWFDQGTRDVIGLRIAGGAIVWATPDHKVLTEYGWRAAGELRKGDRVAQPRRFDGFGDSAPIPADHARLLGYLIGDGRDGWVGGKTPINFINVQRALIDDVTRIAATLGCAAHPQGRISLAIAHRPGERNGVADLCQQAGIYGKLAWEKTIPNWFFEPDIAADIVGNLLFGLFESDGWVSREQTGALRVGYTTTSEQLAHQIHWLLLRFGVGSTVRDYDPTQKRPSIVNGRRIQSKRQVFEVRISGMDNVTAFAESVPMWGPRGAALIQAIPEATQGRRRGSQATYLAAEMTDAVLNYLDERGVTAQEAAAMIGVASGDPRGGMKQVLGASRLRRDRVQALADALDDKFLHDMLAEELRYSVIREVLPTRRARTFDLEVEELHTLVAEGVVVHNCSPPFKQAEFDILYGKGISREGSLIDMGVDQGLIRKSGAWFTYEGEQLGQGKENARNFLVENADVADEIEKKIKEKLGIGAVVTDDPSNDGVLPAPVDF
GDH-TPI counter-1 = counter-screen for M. tuberculosis FBA inhibitors: GDH-TPI coupled enzymes; GDH-TPI coupled enzyme counterscreen, NADH absorbance; inhibition, % at 4.8 µM; 1.2% of 360,000 active; AID 588335
CCHF vOTU inh = blocks the CCHF virus ovarian tumor domain protease. CCHFV vOTU protease, Pep-AMC fluorescence. inhibition, % at 11.5 µM. 0.55% of 370,000 active
Mtb FBA confirm = Mtb FBA inhibition, confirmed. inhibition, % at 1 µM. 78% of 5,600 active. AID 651616. shares compounds with FBA Mtb inh. purified M. tuberculosis FBA, fluorescence read-out; in the data active = inhibition above about 27%
GDH-TPI counter-2 = GDH-TPI inhibition counter-screen for FBA inhibitors. shares compounds with FBA Mtb inh. GDH-TPI coupled enzyme counterscreen, fluorescence. inhibition, % at 1 µM. 81% of 5,600 active. AID 652141; in the data active = inhibition above about 10%
Each line names hits and unclear results; the compound was inactive in the other large screens (follow-up assays come after a bar, where shown). Rows were chosen to be rich in hits. Some 4.2% of all compounds tested hit in one or more screens of this group. Cut-off read from the data, not from the text of the source, unless noted: active = inhibition above about 30%; inactive = the rest.

COc1ccc(CNC(=O)Cn2nc(C(F)(F)F)c3c2CCC3)cc1	none
CCN1CCN(c2cc(N3CCN(C(=O)c4ccco4)CC3)c3c4c(onc24)-c2ccccc2C3=O)CC1	none (no result: CCHF vOTU inh)
COc1ccc(Cl)cc1S(=O)(=O)N1CCC(C(=O)NCc2ccco2)CC1	none
Cn1cc2ccc(N)cc2n1	FBA Mtb inh 29 (no result: RecA splice inh) | Mtb FBA confirm 68 | GDH-TPI counter-2 56
O=C1NCCN1CCN1C(=O)c2ccccc2NC1c1ccccc1 (stereo not given)	FBA Mtb inh 72 | Mtb FBA confirm 108 | GDH-TPI counter-2 91
CN(C)CCNS(=O)(=O)c1ccc2c3c(cccc13)C(=O)N2	FBA Mtb inh 43 | Mtb FBA confirm inactive | GDH-TPI counter-2 inactive
CC(=O)N1CCc2c(sc(NC(=O)c3ccc([N+](=O)[O-])o3)c2C#N)C1	none
NCCSC1CC(=O)N(c2ccc(F)cc2)C1=O (stereo not given)	none
Cc1cc(F)cc(-c2cc(C(=O)NCc3ccccc3)[nH]n2)c1	none (no result: RecA splice inh)
Cc1ccc(S(=O)(=O)/N=C2/NC(=O)/C(=C\c3ccco3)S2)cc1	none (no result: RecA splice inh)
CCN(CC)CCCNC(=O)c1cc2c(-c3cccc(OC)c3)nn(C)c2s1	FBA Mtb inh 57.7 | Mtb FBA confirm 101.5 | GDH-TPI counter-2 87.2
COc1ccc(OCC(=O)NC(=S)Nc2ccc(S(=O)(=O)Nc3cc(C)on3)cc2)cc1	none
O=C(COc1ccc2c3c(c(=O)oc2c1)CCC3)N1CCCC1	none
Cc1cc(C)c2c(N)c(C(=O)Nc3ccccc3Br)sc2n1	FBA Mtb inh 42 | Mtb FBA confirm 152 | GDH-TPI counter-2 117
CCOc1ccc(Cl)cc1CSc1n[nH]c(CC)n1	FBA Mtb inh 34.5 | Mtb FBA confirm inactive | GDH-TPI counter-2 inactive
Cc1cccc(C2=NN(c3ccccc3)[C@H](CO)[C@H]2c2ccc(F)cc2)c1	FBA Mtb inh 63 (no result: RecA splice inh) | Mtb FBA confirm 91 | GDH-TPI counter-2 61
Cn1c2ccccc2c(=O)c2cc(C#CC3=CCCCC3)ccc21	FBA Mtb inh 86 (no result: RecA splice inh) | Mtb FBA confirm 151 | GDH-TPI counter-2 113
O=C(Nc1cccnc1)c1cccc(-c2cc3ccccc3oc2=O)c1	none
O=C(Nc1ccccc1SCC1CSc2nc3ccccc3c(=O)n21)c1cccc(Cl)c1 (stereo not given)	FBA Mtb inh 59 | Mtb FBA confirm 85 | GDH-TPI counter-2 79
O=C(c1ccccc1)c1ccc2nc(-c3ccco3)c(-c3ccco3)nc2c1	none
CN(Cc1ccccc1)C(=O)COC(=O)CN1C(=O)c2ccccc2C1=O	none (no result: RecA splice inh)
CCCC1Cc2c(sc3ncnc(N)c23)CO1 (stereo not given)	FBA Mtb inh 28 | Mtb FBA confirm 142 | GDH-TPI counter-2 121
O=C(NC1CCCCC1)OC1CC2CC1[C@H]1CCCCN1C2=O (stereo not given in full)	none (no result: FBA Mtb inh, RecA splice inh, GDH-TPI counter-1)
O=c1[nH]c2ccc(S(=O)(=O)Nc3ccc(Cl)cc3)cc2[nH]1	none
Oc1ccccc1C=NNC(=S)NC1CC2C=CC1C2 (stereo not given)	none (no result: RecA splice inh)
CCCCn1c(=NC(=O)c2ccc3c(c2)OCO3)c(C#N)cc2c(=O)n3cccc(C)c3nc21	FBA Mtb inh 77 (no result: RecA splice inh) | Mtb FBA confirm active | GDH-TPI counter-2 active
COC(=O)c1sccc1NC(=O)c1c(F)c(F)c(F)c(F)c1F	none (no result: RecA splice inh)
O=C(O)CCC(=O)Nc1nc2nccc(-c3ccccc3)n2n1	FBA Mtb inh 45 | Mtb FBA confirm active | GDH-TPI counter-2 181
CC(C)Cn1cc(-c2cccc3nccn23)cn1	FBA Mtb inh 105 (no result: RecA splice inh) | Mtb FBA confirm inactive | GDH-TPI counter-2 inactive
Cc1c(C(=O)Nc2ccccc2N2CCN(C)CC2)oc2ccc(F)cc12	none (no result: RecA splice inh)
COCCSc1nc(N)c2c3c(sc2n1)CN(C)CC3	FBA Mtb inh 52.3 | Mtb FBA confirm 70.2 | GDH-TPI counter-2 48.4
COc1ccc(-c2cc(C(F)(F)F)n3nc(C(=O)NCCN4CCOCC4)cc3n2)cc1	FBA Mtb inh 39 | Mtb FBA confirm inactive | GDH-TPI counter-2 inactive
Cc1oc(-c2cccs2)nc1CSCC(=O)N1CCC2(CC1)OCCO2	FBA Mtb inh 28 (no result: RecA splice inh) | Mtb FBA confirm 164 | GDH-TPI counter-2 144
Cc1cccn2c(=O)c(/C=C(\C#N)C(=O)NC3CCS(=O)(=O)C3)c(Oc3ccc(F)cc3)nc12 (stereo not given)	FBA Mtb inh 32 | Mtb FBA confirm active | GDH-TPI counter-2 active
CCCCCCSc1ccc(-c2nc3ccccn3c2NCCCC)cc1	FBA Mtb inh 45 | Mtb FBA confirm active | GDH-TPI counter-2 active
COc1ccc(N(C(=O)c2cnccn2)C(C(=O)NC2CCCCC2)c2ccc(Cl)cc2)cc1 (stereo not given)	none
COc1cccc(-c2nc(-c3ccccc3)c(-c3ccccc3)[nH]2)c1OCC(=O)O	FBA Mtb inh 84 | Mtb FBA confirm 70 | GDH-TPI counter-2 54
CCOC(=O)COc1c(-c2ccc(OC)cc2)oc2ccccc2c1=O	FBA Mtb inh 68, GDH-TPI counter-1 43 | Mtb FBA confirm active | GDH-TPI counter-2 active
CC(C)NC(=O)C1Cc2c(-c3ccc4c(c3)OCO4)ccnc2O1 (stereo not given)	FBA Mtb inh 52 (no result: RecA splice inh) | Mtb FBA confirm 111 | GDH-TPI counter-2 91
O=C1c2cnc3ncnn3c2CC2c3ccccc3CCN12 (stereo not given)	FBA Mtb inh 58 | Mtb FBA confirm inactive | GDH-TPI counter-2 18
COc1ccc(C2c3ccc(O)cc3Oc3ncn4nc(-c5ccccn5)nc4c32)cc1OC (stereo not given)	none
COCCn1nnnc1C(c1ccccc1OC)N1CCN(c2ccccc2)CC1 (stereo not given)	FBA Mtb inh 40 | Mtb FBA confirm 60 | GDH-TPI counter-2 41
C=CCn1c(-c2cccs2)nc2ccccc21	FBA Mtb inh 63.2 (no result: RecA splice inh) | Mtb FBA confirm 149.6 | GDH-TPI counter-2 141.2
O=C(NNC(=O)c1cc(-c2ccco2)nc2ccccc12)c1ccccc1	FBA Mtb inh 50 | Mtb FBA confirm 68 | GDH-TPI counter-2 61
CN1CCC(N2CCN(C3CN(Cc4ccc(F)cc4)S(=O)(=O)C3)CC2)CC1 (stereo not given)	none (no result: RecA splice inh, GDH-TPI counter-1)
CC(C)=CC(=O)OCc1cc([N+](=O)[O-])cc2c1OCOC2	none
COc1ccc2sc(-c3ccc(SC)cc3)c(C#CC(C)(C)O)c2c1	FBA Mtb inh 30, GDH-TPI counter-1 39 (no result: RecA splice inh) | Mtb FBA confirm inactive | GDH-TPI counter-2 inactive
COc1ccc(/C=N/NC(=O)CNC(=O)c2ccncc2)cc1OC	none
CCC(=O)Nc1nnc(-c2cccs2)s1	FBA Mtb inh 27 | Mtb FBA confirm inactive | GDH-TPI counter-2 inactive
O=S1(=O)c2c(cccc2N2CC[C@@H](O)C2)O[C@@H]2CCN1C2	none (no result: FBA Mtb inh, RecA splice inh, GDH-TPI counter-1)
